Screening results as filed in PubChem BioAssay.
Rows were chosen to be rich in hits. Some 2.4% of all compounds tested hit in one or more screens of this group.
Pol beta inh-1: inhibitors of human DNA polymerase beta; P06746; Pol beta primer extension/strand displacement, fluorescence kinetic; Potency, µM (top dose mostly 114 µM), without a hit: at the highest dose activity change, negative = inhibition, hits mostly inhibitors; hit rate 1.3% among 340,000; also: potency is read from the fitted curve at half-maximal effect; % is scaled to controls: 0 for no effect and ±100 for the full control effect
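Preincubation: enzyme (10 nM) with compound, 15 min, RT. Reaction: substrate added to 50 nM final. Reads: 0 and 10 min. Analysis: normalized, Hill fit.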
Pol eta inh-1: DNA polymerase eta (human) inhibition; hit rate 1.2% among 390,000; AID 588591; recombinant Pol eta, fluorescent DNA replication assay; Q9Y253; Potency, µM (series often up to 114 µM), for the others: top-dose activity change, negative = inhibition, most hits filed as inhibitors; also: potency is read from the fitted curve at half-maximal effect; % is scaled to controls: 0 for no effect and ±100 for the full control effect
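Pol eta (10 nM) was preincubated with compounds for 15 min at room temperature, after which fluorescent replication substrate (50 nM final) was added to start the reaction. Fluorescence was read kinetically at 0 and 10 min.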
Pol kappa inh-1: inhibitors of human DNA polymerase kappa; purified Pol kappa, fluorescent DNA synthesis assay, 10 min; Potency, µM (highest dose often 107 µM), inactives show at the top dose activity, negative = inhibition, actives largely listed as inhibitors; hit rate 0.53% among 400,000; AID 588579; also: potency is read from the fitted curve at half-maximal effect; % is scaled to controls: 0 for no effect and ±100 for the full control effect
Target sequence (Q9UBT6 whole entry, looked up): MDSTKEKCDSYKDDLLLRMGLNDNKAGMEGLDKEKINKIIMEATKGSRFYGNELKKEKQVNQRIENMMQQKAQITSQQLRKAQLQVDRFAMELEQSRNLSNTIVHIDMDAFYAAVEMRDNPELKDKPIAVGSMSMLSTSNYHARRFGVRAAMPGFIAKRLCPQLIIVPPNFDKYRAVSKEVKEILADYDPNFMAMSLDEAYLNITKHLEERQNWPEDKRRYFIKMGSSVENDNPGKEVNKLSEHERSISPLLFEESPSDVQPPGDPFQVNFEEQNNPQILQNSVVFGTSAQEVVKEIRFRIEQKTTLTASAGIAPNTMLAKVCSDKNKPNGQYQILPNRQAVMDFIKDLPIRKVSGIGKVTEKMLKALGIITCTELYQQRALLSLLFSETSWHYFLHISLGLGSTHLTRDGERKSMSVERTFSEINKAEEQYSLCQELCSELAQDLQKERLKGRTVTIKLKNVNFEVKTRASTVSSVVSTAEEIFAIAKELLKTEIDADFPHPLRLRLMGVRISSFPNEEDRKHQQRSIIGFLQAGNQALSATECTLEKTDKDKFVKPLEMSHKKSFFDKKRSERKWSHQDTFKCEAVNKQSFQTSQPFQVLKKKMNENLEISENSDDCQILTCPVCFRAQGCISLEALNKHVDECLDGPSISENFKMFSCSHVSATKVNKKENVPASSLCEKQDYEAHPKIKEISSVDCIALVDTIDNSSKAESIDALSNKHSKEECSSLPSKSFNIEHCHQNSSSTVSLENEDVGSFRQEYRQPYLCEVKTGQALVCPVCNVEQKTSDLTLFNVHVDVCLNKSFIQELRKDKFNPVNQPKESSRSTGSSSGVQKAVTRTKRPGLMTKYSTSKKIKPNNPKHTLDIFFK
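Activity was followed as the change in fluorescence between reads at 0 and 10 min after starting the reaction with 50 nM substrate. Beforehand, 10 nM polymerase had been preincubated with compound for 15 min at room temperature.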
TDP1 block: blocks human tyrosyl-DNA phosphodiesterase 1; hit rate 0.28% among 350,000; AID 485290; recombinant TDP1, AlphaScreen DNA substrate cleavage; Potency, µM (doses to about 130 µM), for inactives: at the top dose activity change, negative = inhibition, actives largely listed as inhibitors; Q9NUW8; also: potency is read from the fitted curve at half-maximal effect; % is scaled to controls: 0 for no effect and ±100 for the full control effect; nearly all actives have a fitted effect of over 40% in size
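Recombinant human Tdp1 (E. coli-expressed, 1 nM final) preincubated with compounds 15 min at room temperature, then 5'-biotin/3'-phosphotyrosine-FITC DNA substrate (15 nM final) added for 5 min. AlphaScreen beads (10 ug/ml final) added 10 min; cleavage lowers signal.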
POLI inh: inhibitors of human DNA polymerase iota. Q9UNA4. Pol iota fluorescent replication assay, 10 min. Potency, µM (doses to about 115 µM), without a hit: at the top dose activity, negative = inhibition, usual class: inhibitors. hit rate 1% among 390,000; also: potency is read from the fitted curve at half-maximal effect
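Pol iota at 10 nM preincubated 15 min with compounds at room temperature; reaction started with fluorescent substrate, 50 nM final. Fluorescence read kinetically at 0 and 10 min; buffer-only wells as negative control.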
Pol beta inh-2: Inhibitors of human DNA polymerase beta, hit validation. shares compounds with Pol beta inh-1. Pol beta primer extension/strand displacement, fluorescence kinetic. Potency, µM, hits mostly inhibitors. hit rate 87% among 250. AID 540280; calls by dose curve; also: potency is read from the fitted curve at half-maximal effect
Klenow inh: inhibits Klenow fragment polymerase in counter-screen; Klenow exo- polymerase counter-screen, fluorescent DNA substrate; activity change, negative = inhibition, % at 57.1 µM; shares compounds with Pol beta inh-1; 250 tested, under 10 active
HIV RT counter: inhibits HIV-1 reverse transcriptase in counter-screen | shares compounds with Pol beta inh-1 | HIV-1 RT polymerase activity, counter-screen | activity % (negative = inhibition, positive = activation), % at 57.1 µM | 250 tested, under 10 active
POLB inh gel: validation of human DNA polymerase beta inhibitors; shares compounds with Pol beta inh-1; radiolabeled primer extension gel assay, phosphorimager; inhibition, % at 10 µM; hit rate 91% among 110;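 active = inhibition at 10 µM of 30% or more; inconclusive = no clear call, values can overlap the other calls; inactive = inhibition at 10 µM under 30%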
Pol iota confirm: Confirm cherry-picked inhibitors of human polymerase iota; shares compounds with Pol kappa inh-1; Pol iota primer extension, TAMRA/BHQ fluorescence; Potency, µM, most hits filed as inhibitors; hit rate 77% among 1,500; AID 720496; also: potency is read from the fitted curve at half-maximal effect
GALK confirm: galactokinase (human) inhibition, confirmation; shares compounds with Pol eta inh-1; purified GALK, Kinase-Glo ATP depletion luminescence; Potency, µM (doses to about 115 µM), for inactives: at the top dose activity, negative = inhibition, most hits filed as inhibitors; hit rate 70% among 150
Redox cycling: counter-screen for GALK inhibitors: redox cycling H2O2 generation; Phenol red-HRP H2O2 redox cycling, absorbance 600 nm; shares compounds with Pol eta inh-1; Potency, µM (doses to about 115 µM), without a hit: at the top dose activity change, negative = H2O2 signal, hits mostly inhibitors; AID 2035; hit rate 40% among 150
HEK293 viability: reduces HEK-293 cell viability in GALK counter-screen. shares compounds with Pol eta inh-1. HEK-293 viability, ATP luminescence (CellTiter-Glo), 24/48 h. Potency, µM (top dose mostly 46.1 µM), inactives show top-dose activity change, negative = cytotoxicity, hits mostly inhibitors. hit rate 10% among 170. AID 2547; also: potency is read from the fitted curve at half-maximal effect; % is scaled to controls: 0 for no effect and ±100 for the full control effect
Pol kappa inh-2: Pol kappa (human) inhibition, cherry-pick confirmation; purified Pol-kappa, fluorescent strand-displacement substrate; Potency, µM, actives largely listed as inhibitors; shares compounds with Pol eta inh-1; hit rate 76% among 920; AID 720501; also: potency is read from the fitted curve at half-maximal effect
Pol eta inh-2: confirmation of human DNA polymerase eta inhibitors; Pol eta primer extension, TAMRA/BHQ fluorescence, 10 min; shares compounds with Pol eta inh-1; hit rate 64% among 2,600; AID 720502; Potency, µM, usual class: inhibitors; also: potency is read from the fitted curve at half-maximal effect
Active calls of the source: *; ? = inconclusive; nt = not tested or not shown; [ ] = remark or other dose. Unless noted, calls follow the shape of the dose curve; as a rule, active = well fitted curve in the direction sought with a large enough effect; inconclusive = small, poorly fitted or top-dose-only effect, or another doubt; inactive = no such curve, though single readings can be large; an effect the other way counts as inactive or inconclusive.

SMILES	Pol beta inh-1	Pol eta inh-1	Pol kappa inh-1	TDP1 block	POLI inh	Pol beta inh-2	Klenow inh	HIV RT counter	Pol iota confirm	Pol eta inh-2	others
NC(=O)CC(NC(=O)Cc1ccc(Cl)cc1)c1ccc(NCCCN2CCCC2=O)c([N+](=O)[O-])c1 (stereo not drawn)	1%	-10%	9%	nt	4%	nt	nt	nt	nt	nt
O=S(=O)(NCc1cccs1)c1ccc(Br)s1	18%	nt	nt	0%	nt	nt	nt	nt	nt	nt	GALK confirm=-9%;Redox cycling=0%;HEK293 viability=13%
CC1=NN(c2ccc(C)c(C)c2)C(=O)C1C(c1cccc(O)c1)C1C(=O)N(c2ccc(C)c(C)c2)N=C1C (stereo not drawn)	-6%	-13%	-4%	8%	?	nt	nt	nt	nt	nt
CCc1nnc(NC(=O)c2cc(-c3ccco3)nc3ccccc23)s1	8.9µM*	16µM*	25µM*	-3%	1.3µM*	20*	-11	33	?	76*
COc1ccc(Cn2c(CO)cnc2SCc2cccc(C)c2)cc1	-19%	-12%	2%[60.1 µM]	9%	-3%	nt	nt	nt	nt	nt
O=C1/C(=C\c2ccc(O)c(O)c2)C(c2ccccc2)=NN1c1ccccc1	8.9µM*	8.9µM*	71µM*	8%	22µM*	7.1*	-12	-18	nt	43*	GALK confirm=?;Redox cycling=?;HEK293 viability=-12%;Pol kappa inh-2=19*
O=C(O)c1occc1CSc1ccccc1	-6%	3%	-13%	2%	-4%	nt	nt	nt	nt	nt
CC(=O)Nc1ccc(C(=O)Nc2cccc(-c3cnc4ccccc4n3)c2)cc1	4.5µM*	?	-12%	nt	1%	14*	-31	-10	30*	?	Pol kappa inh-2=47*
O=C(NC1CCC(O)CC1)c1cc(-c2ccco2)nc2ccccc12 (stereo not drawn)	13µM*	25µM*	?	nt	35µM*	28*	-17	41	67*	76*	POLB inh gel=84*
Cc1cc(=O)oc2cc(OCc3ccc(C(=O)OCC(=O)NC4CCS(=O)(=O)C4)cc3)ccc12 (stereo not drawn)	3.5µM*	22µM*	79µM*	8.9µM*	20µM*	25*	-20	-4	38*	27*	POLB inh gel=75*
CN(CCC#N)C(=O)COC(=O)c1c2c(nc3ccccc13)/C(=C/c1ccco1)CC2	8.9µM*	6.3µM*	20µM*	nt	3.2µM*	22*	-27	6	30*	54*
COc1cc(C(=S)N2CCN(c3ccccc3Cl)CC2)cc(O)c1O	10µM*	20µM*	71µM*	0%	?	2.5*	-16	-9	nt	76*
O=C(CNC(=O)c1ccc(Cl)cc1)OC(C(=O)Nc1cc(C(F)(F)F)ccc1Cl)c1ccccc1 (stereo not drawn)	nt	nt	nt	-1%	nt	nt	nt	nt	nt	nt
CCOc1ccccc1CNC(=O)c1ccc(N2Cc3ccccc3Oc3ncccc32)s1	-16%	-14%	-7%	5%	4%	nt	nt	nt	nt	nt
CCCCC1=CC2=C(c3ccco3)C(=O)C(C)(OC(=O)c3cccs3)C(=O)C2=CO1 (stereo not drawn)	nt	nt	nt	-1%	nt	nt	nt	nt	nt	nt
CCCCc1cc(=O)oc2cc(C)c(CN3CCCC3)c(O)c12	5µM*	20µM*	?	nt	11µM*	35*	1	12	nt	30*
Cc1ccc(Nc2ncnc3onc(C)c23)cc1Cl	1%	1%	-7%	1%	4%	nt	nt	nt	nt	nt
C=C(C)CCOC(=O)C(CC(=O)O)NCc1ccco1 (stereo not drawn)	8.9µM*	11µM*	?	nt	-7%	35*	-7	10	nt	27*	Pol kappa inh-2=19*
Cc1ccc(CNC(=O)c2ccc(-n3cccc3)cc2)cc1	6.3µM*	13µM*	22µM*	13µM*	14µM*	8.9*	-27	21	19*	30*	Pol kappa inh-2=19*
CN1CCN(c2ccc(-c3nc(-c4ccccc4)no3)cc2[N+](=O)[O-])CC1	20%	-20%	-10%	11%	11%	nt	nt	nt	nt	nt
Cc1ccc(-c2nc3c4ccccc4[nH]c(=O)n3n2)cc1	-20%	?	12%	1%	26%	nt	nt	nt	?	?
CCN(CC)S(=O)(=O)c1ccc2c(c1)c(=O)c(C(=O)NCc1ccccc1Cl)cn2C	?	5%	-2%	-5%	-40%	nt	nt	nt	nt	nt
CCN(CC)CCCNc1ncnc2ccccc12	2%	-18%	-11%	7%	21%	nt	nt	nt	nt	nt
Cc1ccc(SCC(=O)c2ccc(CC(=O)O)s2)cc1	11µM*	50µM*	?	nt	?	32*	-6	-15	nt	76*
Clc1ccc(-c2csc3ncnc(Sc4nnnn4C4CC4)c23)cc1	nt	nt	-2%	nt	-17%	nt	nt	nt	nt	nt
COc1ccccc1/C=c1\sc2nc(-c3ccco3)nn2c1=O	10µM*	8.9µM*	32µM*	nt	18µM*	28*	-32	4	42*	19*	POLB inh gel=95*
